# Most compounds without a hit are left out; they make up all but 10% or so of the library.
# FLuc inh = Firefly luciferase inhibition profiling of diverse chemical library using quantitative high-throughput screening. Luciferin 4-monooxygenase (Photinus pyralis), P08659. purified P. pyralis luciferase, luminescence, biochemical. Potency, µM (highest dose often 115 µM), most hits filed as inhibitors. 2.5% of 76,000 active; note: % is set by controls: 0 for no effect and ±100 for the full control effect; nearly all actives have a fitted effect of over 65% in size
#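 Purified P. pyralis luciferase (10nM final) in 50mM Tris acetate pH 7.5, 10mM Mg acetate, 0.01% Tween-20, 0.05% BSA with 10uM D-luciferin and 10uM ATP. Compounds titrated qHTS. Luminescence imaged on CCD.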
# NPR1 antag = Natriuretic polypeptide receptor (hNpr1) antagonism - Primary qHTS; HEK293 hNpr1 GloSensor cGMP, ANP-stimulated luminescence; 1.6% of 76,000 active; Potency, µM (titrated, usually from 46.3 µM), without a hit: top-dose activity change, negative = inhibition, usual class: inhibitors; Atrial natriuretic peptide receptor 1 (Homo sapiens), P16066; calls by dose curve; note: % is set by controls: 0 for no effect and ±100 for the full control effect; nearly all actives have a fitted effect of over 60% in size
#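 Compound pre-incubated 30 min at room temperature on GloSensor-loaded HEK293 cells stably carrying hNpr1 and the pGS-40F cGMP biosensor. Stimulation uses hNppA at 0.1 nM final; luminescence is taken at baseline and 20 min post-agonist.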
# 3T3 cytotox = Cytotoxic Profiling in NIH 3T3 Cell Line of Diverse Libraries Using Quantitative High-Throughput Screening. NIH 3T3 viability, CellTiter-Glo ATP luminescence, 48-72 h. Potency, µM (titrated, usually from 96.7 µM), for inactives: top-dose activity change, negative = cytotoxicity, hits mostly inhibitors. 4.3% of 94,000 active; note: % is set by controls: 0 for no effect and ±100 for the full control effect; nearly all actives have a fitted effect of over 55% in size
#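 Cytotoxicity is measured as loss of cellular ATP: NIH 3T3 cells (400/well) are exposed to compound for 48 or 72 hr at 37 °C, then CellTiter-Glo luminescence is imaged after 10 min at room temperature.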
# HEK cytotox = Cytotoxic Profiling in HEK 293 Cell Line of Diverse Libraries Using Quantitative High-Throughput Screening | HEK 293 viability, ATP luminescence (CellTiter-Glo), 48-72 h | Potency, µM (series often up to 115 µM), inactives show top-dose activity change, negative = cytotoxicity, most hits filed as inhibitors | 6.6% of 94,000 active; note: % is set by controls: 0 for no effect and ±100 for the full control effect; nearly all actives have a fitted effect of over 60% in size
#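 250 HEK 293 cells/well; compound by pintool; incubated 48 or 72 hr at 37 degree Celsius; CellTiter-Glo added, 10 min RT, luminescence imaged.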
# GPT2 inhibitor = Primary qHTS assay for inhibitors of Glutamate pyruvate transaminase 2 (GPT2); Alanine aminotransferase 2 (Homo sapiens), Q8TD30; Recombinant GPT2, coupled pyruvate oxidase/HRP Amplex Red fluorescence; Potency, µM (series often up to 57.7 µM), without a hit: at the top dose activity change, negative = inhibition, actives largely listed as inhibitors; 0.25% of 100,000 active; note: % is set by controls: 0 for no effect and ±100 for the full control effect; nearly all actives have a fitted effect of over 60% in size
#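 Inhibition is scored from Amplex Red fluorescence generated when pyruvate oxidase and HRP act on pyruvate released by GPT2. Reactions contain 10ng/uL enzyme, 250uM a-KG and 2mM L-alanine and run 30 min at room temperature.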
# Npr1 antag conf = Natriuretic polypeptide receptor (hNpr1) antagonism - Confirmation; shares compounds with NPR1 antag; HEK293 hNpr1 cGMP GloSensor luminescence, ANP-stimulated; Potency, µM (titrated, usually from 57.6 µM), without a hit: at the highest dose activity change, negative = inhibition, actives largely listed as inhibitors; 76% of 1,400 active; AID 1347044, 2019; calls by dose curve; note: nearly all actives have a fitted effect of over 70% in size
# NPR2 antag = Natriuretic polypeptide receptor (hNpr2) antagonism - Subtype selectivity assay. Potency, µM (highest dose often 57.6 µM), inactives show at the highest dose activity change, negative = inhibition, usual class: inhibitors. 67% of 1,400 active. shares compounds with NPR1 antag. AID 1347046, 2019. HEK293 hNpr2 GloSensor cGMP luminescence, CNP-stimulated; calls by dose curve; note: nearly all actives have a fitted effect of over 70% in size
# FLuc counter = Natriuretic polypeptide receptor (hNpr1) antagonism - Confirmation firefly luciferase (FLuc) inhibition counterscreen. shares compounds with NPR1 antag. purified FLuc enzyme, luminescence, Km substrate. Potency, µM (top dose mostly 57.6 µM), without a hit: top-dose activity change, negative = inhibition, most hits filed as inhibitors. 0.7% of 1,400 active. AID 1347047, 2019; note: 0% is about no effect
# GloSensor cGMP = Natriuretic polypeptide receptor (hNpr1) antagonism - Counterscreen GloSensor control cell line; HEK293 GloSensor cGMP, SNP-stimulated, luminescence; Potency, µM (highest dose often 57.6 µM), for the others: at the highest dose activity change, negative = inhibition, hits mostly inhibitors; AID 1347051, 2019; 69% of 1,400 active; shares compounds with NPR1 antag; calls by dose curve; note: % is set by controls: 0 for no effect and ±100 for the full control effect; nearly all actives have a fitted effect of over 70% in size
# Numbers without * were called inactive; i = inactive; ? = inconclusive; · = not tested or not shown; [ ] = another dose, or the depositor's remark. Unless noted, calls come from the whole dose curve; as a rule, active = well fitted curve in the direction sought with a large enough effect; inconclusive = small, poorly fitted or top-dose-only effect, or another doubt; inactive = no such curve, though single readings can be large; an effect the other way counts as inactive or inconclusive. Potency is the fitted concentration of half-maximal effect.
SMILES,FLuc inh,NPR1 antag,3T3 cytotox,HEK cytotox,GPT2 inhibitor,Npr1 antag conf,NPR2 antag,FLuc counter,GloSensor cGMP
CCOc1ccc(NC(=O)CCC2CCN(c3cc(NC4CC4)ncn3)CC2)cc1,i,?,-19%,?,-1%,?,?,-29%,?
CNC(=O)c1cc(C)nc2onc(C3CCN(C(=O)OC)C3)c12 (stereo unspecified),·,·,-17%[138 µM],4%[172 µM],·,·,·,·,·
Cc1nc(C2CC23CCN(C(=O)Nc2ccc4c(c2)OCCO4)CC3)no1 (stereo unspecified),·,·,-32%,-24%,0%,·,·,·,·
COc1ccc(CC(=O)NC2CCN(c3cc(-c4ccc(F)cc4)[nH]n3)C2)cc1OC (stereo unspecified),i,13µM*,?,?,?,22µM*,22µM*,-1%,24µM*
O=C(c1cccc(Cl)c1)N1CCCC(n2cc(-c3nc(-c4ccccc4)no3)nn2)C1 (stereo unspecified),?,16µM*,?,?,-5%,27µM*,27µM*,-29%,27µM*
Cc1ccccc1-c1cnc2[nH]cc(CC(=O)N3CCOCC3)c2c1,i,2.8µM*,-55%[138 µM],112µM*,i,2.8µM*,4.4µM*,-1%[86.2 µM],2.2µM*
Cc1nn2c(c1-c1ccccc1Oc1ccccc1)N(C(=O)Cc1ccc3c(c1)OCO3)CCC2,i,7.9µM*,?,?,-17%,11µM*,5.4µM*,-4%,-24%
Cc1ccc2oc([C@H]3CCN(Cc4ccccn4)C3)nc2c1,?,-17%[70.6 µM],?,?,?,·,·,·,·
COc1ccc(CCNC(=O)c2nc3sccn3c2-c2ccncc2)cc1,·,·,?,?,i,·,·,·,·
O=S(=O)(c1ccc2c(c1)CCCC2)N1CCCC(Cn2cnc3cccnc32)C1 (stereo unspecified),i,?,?,?,i,24µM*,19µM*,-2%,24µM*
CC1Oc2ccc(NS(=O)(=O)c3cccc(Cl)c3)cc2CN(Cc2ccccc2F)C1=O (stereo unspecified),i,?,?,50µM*,-13%,?,-27%,3%,-7%
Cc1cc(NC(=O)c2ccc3c(c2)N(C)C2CCCCCN2C3=O)ccc1Br (stereo unspecified),?,2%,-29%,?,3%,·,·,·,·
Cc1nn2c(c1-c1ccnn1C(C)C)N(Cc1cccc(C#N)c1)CCC2,i,?,14µM*,14µM*,-6%[88.5 µM],2.8µM*,?,-1%[86.2 µM],?
COc1cccc(-c2cccc(CN3CCCC3C(=O)NCc3cccs3)c2)c1 (stereo unspecified),·,·,?,?,i,·,·,·,·
CN1C(=O)Cc2ccccc2C1C(=O)N1CCN(c2ccc(F)cc2)CC1 (stereo unspecified),i,3%,-2%,-1%,1%,·,·,·,·
COc1cccc(S(=O)(=O)N2CCC(n3cnnc3C(C)C)CC2)c1,i,?,?,-27%,i,?,?,-2%,?
COc1ccc(C(=O)N2CCC3(CC2)CC(O)CCO3)c(OC)c1 (stereo unspecified),i,-4%,4%,6%,-18%,·,·,·,·
CN(C)c1ccc(C(=O)N2CCN(c3cc(-c4ccc(Cl)cc4)[nH]n3)CC2)cc1,i,13µM*,?,?,i,22µM*,22µM*,-8%,22µM*
COc1ccc(-c2nnc(C[C@@H]3C[C@@H](C(C)C)[C@H](CNC(=O)c4ccc(F)cc4)C=C3C)o2)cc1,i,?,?,?,-31%,?,-25%,-1%,?
COC1C(=O)N(c2cccc(F)c2)C12CCN(S(=O)(=O)Cc1ccccc1)CC2 (stereo unspecified),i,-3%,-17%,?,i,·,·,·,·
O=C(NCCc1ccc(Cl)cc1)C1CCc2nnc(-c3ccc(Cl)cc3Cl)n21 (stereo unspecified),·,·,?,?,-13%,·,·,·,·
CC1=C(C(=O)OC(C)C)C(c2ccc(C)cc2)CC(=O)N1Cc1cccc(C#N)c1 (stereo unspecified),i,?,?,35µM*,-13%,?,?,1%,-2%
CN(Cc1cccnc1)c1ccc2ncc(Nc3cccc(C(F)(F)F)c3)n2n1,i,13µM*,?,40µM*,?,14µM*,16µM*,-3%[86.2 µM],13µM*
COc1ccc(C2(C(=O)N3CCC(Cc4nc(-c5ccc(F)cc5)no4)CC3)CC2)cc1,i,5.6µM*,?,?,i,4.8µM*,6.1µM*,0%,6.1µM*
COc1ccc(-c2noc(CC3CCN(C(=O)c4cc(Cl)ccc4F)CC3)n2)cc1,i,7.1µM*,?,40µM*,-22%,9.7µM*,11µM*,0%,9.7µM*
Cc1noc(C)c1-c1cc2c(c(-c3ccc(F)c(Cl)c3)c1)C(=O)N(C)C2,i,8.9µM*,?,?,-8%[88.5 µM],16µM*,8.9µM*,-1%[86.2 µM],7.9µM*
CC1=C[C@@H](CNC(=O)COCC(=O)O)[C@H](C(C)C)C[C@H]1Cc1nc2ccc(C)cc2[nH]1,i,-2%[70.6 µM],2%[174 µM],-20%[172 µM],-9%[88.5 µM],·,·,·,·

# Source: PubChem BioAssay (National Center for Advancing Translational Sciences (NCATS))
